Consider 25 molecules from PubChem BioAssay (Tox21).

The nature of experiment [1]: qHTS assay to identify small molecule antagonists of the estrogen related receptor (ERR) signaling pathway from Tox21 library - cell viability counter screen (AID 1224834). Note: nearly all actives have a fitted effect of over 30% in size. Note: potency is the fitted concentration of half-maximal effect. The procedure, abridged:
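Viability readout (CellTiter-Fluor fluorescence, 30 min at 37 C) multiplexed with the ERR assay; cells treated 17.5 h at 37 C with compounds delivered in DMSO.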
In general terms: In qHTS, concentration-response curves come from the screen itself.

Experiment [2] deals with Luciferin 4-monooxygenase (Photinus pyralis) (UniProt P08659). Briefly: qHTS assay to identify small molecule inhibitors of firefly luciferase (AID 1224835). For activity change, negative = inhibition: series mostly up to about 120 µM. Note: nearly all actives have a fitted effect of over 25% in size. Note: potency is the fitted concentration of half-maximal effect. In a few lines: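 Quantitative HTS format; KM concentrations of both substrates. Purified P. pyralis FLuc activity quantified from luminescence images.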
Experiment [3] addresses Nuclear receptor subfamily 1 group I member 3 (Homo sapiens) (UniProt Q14994). The experiment is described as follows: qHTS assay to identify small molecule antagonists of the constitutive androstane receptor (CAR) signaling pathway (AID 1224838).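 Note: HepG2 cells stably expressing hCAR with CYP2B6 luciferase reporter stimulated by CITCO; nearly all actives have a fitted effect of over 40% in size.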 Note: potency is the fitted concentration of half-maximal effect. The procedure, abridged:
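Quantitative HTS in double-stable HepG2-CYP2B6-hCAR cells. After 4 h plating, cells get compound (15 concentrations) and CITCO at 50 nM final, incubate 24 h at 37 C, then ONE-Glo luminescence is read.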

For experiment [4] the target is unchanged. The experiment is described as follows: qHTS assay to identify small molecule agonists of the constitutive androstane receptor (CAR) signaling pathway (AID 1224839).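 For activation: HepG2 cells stably carrying human CAR and a CYP2B6 luciferase reporter; series mostly up to about 92 µM.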 Note: nearly all actives have a fitted effect of over 15% in size. Note: potency is the fitted concentration of half-maximal effect. The procedure, abridged: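 Readout: firefly luciferase luminescence via ONE-Glo. System: HepG2 double-stable for hCAR and CYP2B6-2.2kb. Conditions: 15-point compound titration, PK11195 at 0.75 uM final, 24 h incubation.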

Experiment [5] has as its target Thyrotropin receptor (Homo sapiens) (UniProt P16473). Briefly: qHTS assay to identify small molecule agonists of the thyroid stimulating hormone receptor (TSHR) signaling pathway (AID 1224843; calls by dose curve; note: nearly all actives have a fitted effect of over 45% in size; note: potency is the fitted concentration of half-maximal effect). The procedure, abridged: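 TSHR-expressing HEK293 cells (800 per well) were exposed to compounds for 30 min at room temperature. cAMP was then detected by HTRF competition with cAMP-d2 and anti-cAMP cryptate, read after 1 h at room temperature. Fifteen concentrations, triplicate.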

Experiment [6] in a line: qHTS assay to identify small molecule agonists of the constitutive androstane receptor (CAR) signaling pathway - cell viability counter screen (AID 1224836). For viability change, negative = cytotoxic: series mostly up to about 92 µM. Note: nearly all actives have a fitted effect of over 45% in size. Note: potency is the fitted concentration of half-maximal effect. The procedure, abridged:
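Double-stable HepG2 hepatoma cells (hCAR plus CYP2B6-2.2kb) are treated for 23 h at 37 C with test compounds in 15-point concentration series. PK11195 at 0.75 uM final is co-added. Cell viability is quantified by CellTiter-Fluor.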

A short description of experiment [7]: qHTS assay to identify small molecule antagonists of the estrogen related receptor signaling pathway with the pleiotropic PPARgamma coactivator (PGC) from Tox21 10K library - cell viability counter screen (AID 1224840; active = well fitted cell-killing curve with a large enough effect in the repeat runs, not every such curve was filed as active; note: nearly all actives have a fitted effect of over 40% in size; note: potency is the fitted concentration of half-maximal effect). In a few lines:
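Compounds in DMSO, alongside positive and negative controls, were pinned onto PGC/ERR cells (2,000 per well). Exposure lasted 17.5 hours at 37 C, followed by a 30-minute CellTiter-Fluor incubation and fluorescence reading.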

Experiment [8] in a line: qHTS assay to identify small molecule antagonists of the estrogen related receptor signaling pathway with the pleiotropic PPARgamma coactivator (PGC) from Tox21 10K library (AID 1224841; call rule not given here; note: actives are mostly falling curves and most rising ones were filed inactive; nearly all actives have a fitted effect of over 50% in size; note: potency is the fitted concentration of half-maximal effect; for activity, negative = inhibition: series mostly up to about 92 µM). The procedure, abridged:
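Compound exposure ran 18 hours at 37 C in PGC/ERR cells (2,000/well) that had first rested 6 hours in a 37 C/5% CO2 incubator. Luciferase activity was then detected with One-Glo after a 30-minute room-temperature step.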

A short description of experiment [9]: qHTS assay to identify small molecule agonists of the estrogen related receptor signaling pathway with the pleiotropic PPARgamma coactivator (PGC) from Tox21 10K library (AID 1224842). Note: nearly all actives have a fitted effect of over 15% in size. Note: potency is the fitted concentration of half-maximal effect. In a few lines:
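PGC/ERR reporter cells (NTP line) were seeded 2,000 per well, rested 6 h at 37 C/5% CO2, then pin-dosed with compounds in DMSO for 18 h at 37 C; luciferase read by One-Glo luminescence after 30 min at room temperature.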

A short description of experiment [10]: qHTS assay to identify small molecule antagonists of the constitutive androstane receptor (CAR) signaling pathway - cell viability counter screen (AID 1224837). Note: series mostly up to about 92 µM; nearly all actives have a fitted effect of over 45% in size. The procedure, abridged: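 Fluorescence from CellTiter-Fluor served as the viability signal. Human hepatoma HepG2 cells stably bearing hCAR and CYP2B6-2.2kb received compound plus CITCO (50 nM final) for 23 hr.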

Molecules are shown by their SMILES. Several values for one entry are separate records, joined by “and”; a condition that tells them apart may be missing. Equal entries are not always repeated. Inconclusive results are not listed. More than one record can exist for a structure, and the calls need not agree. Activity calls are given as the source filed them. Unless noted, calls come from the whole dose curve; as a rule, active = well fitted curve in the direction sought with a large enough effect in the repeat runs; inconclusive = weak or mixed curves; inactive = no such curve, though single readings can be large; an effect the other way counts as inactive or inconclusive.
% is set by controls: 0 for no effect and ±100 for the full control effect.

Chain of Nuclear receptor subfamily 1 group I member 3 (Homo sapiens) (Q14994 whole entry, looked up): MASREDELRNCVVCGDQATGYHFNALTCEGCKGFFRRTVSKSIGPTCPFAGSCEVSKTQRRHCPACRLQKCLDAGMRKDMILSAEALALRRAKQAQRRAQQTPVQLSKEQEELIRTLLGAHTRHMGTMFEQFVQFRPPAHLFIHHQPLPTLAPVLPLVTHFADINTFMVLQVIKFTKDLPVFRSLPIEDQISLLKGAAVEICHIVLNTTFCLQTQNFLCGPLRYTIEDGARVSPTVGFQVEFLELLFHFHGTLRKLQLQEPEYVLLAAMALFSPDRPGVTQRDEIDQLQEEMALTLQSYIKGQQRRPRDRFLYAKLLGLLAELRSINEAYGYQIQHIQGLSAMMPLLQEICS
Chain of Thyrotropin receptor (Homo sapiens) (P16473 whole entry, looked up): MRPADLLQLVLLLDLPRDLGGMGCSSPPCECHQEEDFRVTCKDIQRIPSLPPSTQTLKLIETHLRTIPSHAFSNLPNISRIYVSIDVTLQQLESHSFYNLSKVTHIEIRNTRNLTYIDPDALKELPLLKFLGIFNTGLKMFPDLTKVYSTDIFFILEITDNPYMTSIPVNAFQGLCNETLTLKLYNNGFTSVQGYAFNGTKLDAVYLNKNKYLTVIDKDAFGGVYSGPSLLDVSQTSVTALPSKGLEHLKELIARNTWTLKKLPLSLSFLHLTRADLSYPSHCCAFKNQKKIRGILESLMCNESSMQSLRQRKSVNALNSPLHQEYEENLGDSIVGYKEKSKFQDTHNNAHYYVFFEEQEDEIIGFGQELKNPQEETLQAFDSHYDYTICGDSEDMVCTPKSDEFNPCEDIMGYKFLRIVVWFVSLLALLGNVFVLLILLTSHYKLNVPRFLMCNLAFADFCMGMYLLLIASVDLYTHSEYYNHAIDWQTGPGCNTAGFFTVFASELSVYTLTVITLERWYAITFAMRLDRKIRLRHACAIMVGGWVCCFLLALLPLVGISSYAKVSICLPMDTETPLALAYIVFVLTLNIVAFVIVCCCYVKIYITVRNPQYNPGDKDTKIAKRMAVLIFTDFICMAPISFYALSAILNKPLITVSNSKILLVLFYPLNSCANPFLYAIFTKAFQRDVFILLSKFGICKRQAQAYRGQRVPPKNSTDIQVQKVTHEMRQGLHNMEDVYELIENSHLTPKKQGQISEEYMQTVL
Chain of Luciferin 4-monooxygenase (Photinus pyralis) (P08659 whole entry, looked up): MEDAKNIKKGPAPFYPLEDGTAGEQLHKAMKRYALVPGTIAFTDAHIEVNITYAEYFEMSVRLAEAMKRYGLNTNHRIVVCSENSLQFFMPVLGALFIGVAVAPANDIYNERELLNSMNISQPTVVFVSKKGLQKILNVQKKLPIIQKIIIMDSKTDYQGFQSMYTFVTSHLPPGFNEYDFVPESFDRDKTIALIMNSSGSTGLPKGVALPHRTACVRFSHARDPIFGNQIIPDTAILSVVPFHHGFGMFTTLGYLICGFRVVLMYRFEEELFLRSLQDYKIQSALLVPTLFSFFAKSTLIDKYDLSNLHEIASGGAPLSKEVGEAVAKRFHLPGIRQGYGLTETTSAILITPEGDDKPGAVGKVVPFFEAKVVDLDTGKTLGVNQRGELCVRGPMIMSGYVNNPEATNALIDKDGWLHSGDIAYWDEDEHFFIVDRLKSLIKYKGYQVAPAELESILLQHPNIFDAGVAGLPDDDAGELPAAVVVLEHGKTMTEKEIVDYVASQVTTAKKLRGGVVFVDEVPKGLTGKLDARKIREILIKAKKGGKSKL

`CN1CCN(Cc2cc(-c3ccc4[nH]c(=O)oc4c3)co2)[C@@H](c2ccc(F)cc2)C1`: the results for the Potency in [1] and in [5] were 23.4 µM (active) and 13.2 µM (active), respectively. The Potency result in experiment [2], in experiment [3] and in experiment [4] was “inactive” in each case.
With `CC(C)NC[C@@H](O)COc1ccc(CC(N)=O)cc1`, the Potency result in experiment [1], in experiment [2], in experiment [6], in experiment [7] and in experiment [5] was “inactive” in each case.
Take `CCC(=O)C(=O)CC`: the Potency result in experiment [1], in [2], in [6], in experiment [4], in experiment [7] and in experiment [8] was “inactive” throughout. Further, the Potency result in experiment [9] and in experiment [5] was “inactive” each time.
`Cc1cc(-c2ccc(N=Nc3cc(S(=O)(=O)O)c4ccccc4c3N)c(C)c2)ccc1N=Nc1cc(S(=O)(=O)O)c2ccccc2c1N`: the Potency entry in experiment [1], in [2], in experiment [7], in experiment [9] and in [5] was “inactive” throughout.
`CCCCCCCCCCCCCC[N+](C)(C)Cc1ccccc1`: the Potency was 62.1 µM (active) and 23.7 µM (active) and 22.4 mM (active) in experiment [1]; 62.1 µM (active) and inactive in experiment [7]; 43.9 µM (active) in experiment [5]. In addition, the Potency result in experiment [2], in experiment [3], in experiment [4] and in experiment [9] was “inactive” throughout.
As for `O=C1OC2(c3ccc(O)cc3Oc3cc(O)ccc32)c2ccc(N=C=S)cc21`, the Potency result in experiment [1], in [2], in experiment [10], in [7], in experiment [9] and in experiment [5] was “inactive” in each case.
Take `Fc1ccc(C(c2ccc(F)cc2)N2CCNCC2)cc1`: the Potency entry in experiment [1], in experiment [2], in experiment [10], in experiment [7] and in [5] was “inactive” each time.
Take `O=S(=O)(O)c1ccccc1/C=C/c1ccc(-c2ccc(/C=C/c3ccccc3S(=O)(=O)O)cc2)cc1`: the Potency result in experiment [1], in [4], in experiment [7], in [8], in [9] and in experiment [5] was “inactive” throughout. The Potency in [2] was 57.2 µM (active).
Take `CC(=O)[C@H]1CC[C@H]2[C@@H]3CCC4=CC(=O)CC[C@]4(C)[C@H]3CC[C@]12C`: the Potency in experiment [1] is 30.5 µM (active) and 30.6 µM (active). The Potency result in experiment [2], in experiment [10], in experiment [9] and in [5] was “inactive” each time.
As to `c1ccc(SSc2ccccc2)cc1`, the Potency entry in experiment [1], in [6], in experiment [10], in [4] and in experiment [7] was “inactive” in each case. Also, the Potency in experiment [3] was 43.6 µM (active).
On to `COC(=O)C1=C(C)NC(C)=C(C(=O)OCCN2CCN(C(c3ccccc3)c3ccccc3)CC2)C1c1cccc([N+](=O)[O-])c1` (centres undefined), for which the values for the Potency in experiment [1] and in experiment [8] were 11.9 µM (active) and 9.44 µM (active), respectively. Moreover, the Potency entry in [2], in experiment [3], in experiment [4], in experiment [9] and in [5] was “inactive” in each case.
`Nc1cc(Cl)c(O)c(Cl)c1`: the Potency result in experiment [1], in [2], in experiment [6], in [3], in [7] and in experiment [8] was “inactive” each time. For the same molecule, the Potency entry in [9] is “inactive”.
As for `CCCC(=O)OC(C)(C)Cc1ccccc1`, the Potency entry in [1], in experiment [6], in experiment [10], in experiment [3], in experiment [4] and in experiment [7] was “inactive” in each case.
Take `OCC(F)(F)F`: the Potency result in [1], in experiment [2], in experiment [6], in experiment [8], in experiment [9] and in experiment [5] was “inactive” in each case.
On to `CCc1ccc(Br)cc1`, for which the Potency result in [1], in experiment [6], in experiment [10], in experiment [3], in experiment [4] and in experiment [7] was “inactive” in each case. The Potency result in experiment [8], in [9] and in [5] was “inactive” each time.
`CN(C)Cc1cc(C(C)(C)C)c(O)c(C(C)(C)C)c1`: the Potency entry in experiment [1], in [2], in [6], in experiment [7] and in experiment [9] was “inactive” in each case.
As for `CCCCCCCCCCCCCCCC[N+](C)(C)CC`, the Potency was 30.7 µM (active) and 23.7 µM (active) in experiment [1]; 30.7 µM (active) and inactive in [7]. For the same molecule, the Potency result in experiment [2], in experiment [9] and in experiment [5] was “inactive” in each case.
As to `S=c1nccc[nH]1`, the Potency result in [1], in [2], in experiment [6], in experiment [4], in experiment [7] and in experiment [9] was “inactive” throughout.
Take `Cc1c2ccccc2c(C)c2c1ccc1ccccc12`: the Potency in experiment [1] is 27 µM (active) and 54.5 µM (active); in experiment [2], 19.8 µM (active) and 31.7 µM (active); in experiment [4] it was 5.39 µM (active) and 9.69 µM (active); in experiment [7], 53.9 µM (active) and 27.3 µM (active); in experiment [8] it was 34.4 µM (active); in experiment [9], 24.1 µM (active) and inactive. The Potency in experiment [5] is 27 µM (active) and 24.3 µM (active). The Potency entry in [3] was “inactive”.
For the molecule `C=CC(=O)Nc1cc2c(Nc3ccc(F)c(Cl)c3)ncnc2cc1OCCCN1CCOCC1`, the Potency in experiment [1] is 23.7 µM (active); in experiment [6], 13.3 µM (active); in experiment [7], 13.3 µM (active); in experiment [9], 3.76 µM (active). The Potency result in [2], in experiment [8] and in experiment [5] was “inactive” throughout.
With `Cc1ccc(C(C)C)cc2c(C)ccc1-2`, the Potency result in experiment [1], in experiment [2], in experiment [6], in [3], in experiment [9] and in experiment [5] was “inactive” in each case.
As to `CC1(C)CCC[C@]2(C)[C@H]3CC(=O)O[C@]3(C)CC[C@@H]12`, the Potency result in experiment [1], in [6], in experiment [10], in [3], in [4] and in [7] was “inactive” in each case. For the same molecule, the Potency in experiment [5] is 19.3 µM (active).
Turning to `Nc1nc2c(ncn2COCCO)c(=O)[nH]1`, the Potency entry in experiment [1], in experiment [2], in [6], in [7], in experiment [9] and in experiment [5] was “inactive” in each case.
On to `CC(C)Cn1cnc2c(N)nc3ccccc3c21`, for which the viability change, negative = cytotoxic in experiment [1] is -3.99% [at 19 µM] (inactive); in experiment [6], -20.4% [at 19 µM] (inactive); in experiment [7], 16.3% [at 19 µM] (inactive). In addition, the activity change, negative = inhibition in experiment [2] was 5.54% [at 23.6 µM] (inactive). The figures for the activation in experiment [4], in experiment [9] and in [5] were 6.88% [at 19 µM] (inactive), 6.35% [at 19 µM] (inactive) and 14.2% [at 19 µM] (inactive), respectively. Moreover, the activity, negative = inhibition in experiment [8] was 23.8% [at 19 µM] (inactive).
Regarding `COc1ccc2c(c1)c(CC(=O)OC/C=C(\C)CC/C=C(\C)CCC=C(C)C)c(C)n2C(=O)c1ccc(Cl)cc1`, the Potency result in experiment [1], in experiment [2], in experiment [6], in [4], in experiment [7] and in [8] was “inactive” in each case. Further, the Potency result in experiment [9] was “inactive”.
